Screens: PubChem, National Center for Advancing Translational Sciences (NCATS)
In the library only some 4.3% were active in any assay of this set; here they are far more common.
GLP1R inv ag – acts as inverse agonist at human GLP-1 receptor; HEK293 GLP-1R CRE-luciferase, luminescence, 24 h; GLP-1R form is constitutively active; P43220; hit rate 1.6% among 410,000; Potency, µM (highest dose often 38.3 µM), most hits filed as inhibitors; AID 624417; also: nearly all actives have a fitted effect of over 55% in size
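Cells are plated, allowed 12 hours at 37 deg C, then treated with compounds for 24 hr before luciferase detection reagent is added and luminescence is read after 12 min at room temperature. The HEK293 line carries constitutively active GLP-1R with a cAMP-responsive reporter.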
GLP-1R agonist – activates the human GLP-1 receptor | P43220 | HEK293 GLP-1R CRE-luciferase, luminescence, 4-6 h; cells express a hypersensitive GLP-1R form | Potency, µM (series often up to 45.6 µM), actives largely listed as activators | hit rate 0.007% among 380,000 | AID 624172
DRD3 antagonist – D3 dopamine receptor (human) antagonism. P35462. D3R cells, DiscoveRx beta-arrestin luminescence, antagonist mode; stronger effect = lower value. max response, negative = inhibition, %. hit rate 2.5% among 360,000. AID 652054; in the data active = max response below about -50%; inconclusive = no clear call, values can overlap the other calls
Target sequence (P35462 whole entry, looked up): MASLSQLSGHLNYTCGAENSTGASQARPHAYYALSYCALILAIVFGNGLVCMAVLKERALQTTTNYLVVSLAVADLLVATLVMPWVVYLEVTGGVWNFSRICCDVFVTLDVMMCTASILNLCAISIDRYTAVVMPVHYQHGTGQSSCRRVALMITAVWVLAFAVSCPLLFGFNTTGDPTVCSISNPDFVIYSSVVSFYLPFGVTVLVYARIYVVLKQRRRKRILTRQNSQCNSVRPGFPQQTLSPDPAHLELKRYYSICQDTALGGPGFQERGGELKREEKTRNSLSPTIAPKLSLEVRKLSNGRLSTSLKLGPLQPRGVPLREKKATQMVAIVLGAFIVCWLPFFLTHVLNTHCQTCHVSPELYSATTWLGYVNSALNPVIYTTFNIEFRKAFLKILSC
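Cells expressing the human receptor were seeded at 1500 cells/well, incubated overnight at 37 degrees C in 5% CO2, then exposed to library compounds with dopamine controls for 90 minutes at 37 degrees C before luminescent detection.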
D3 ag – D3 dopamine receptor (human) agonism | D3R DiscoveRx beta-arrestin cells, luminescence, 90 min | max activation, % | hit rate 0.58% among 410,000; in the data active = max activation above about 30%
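Agonist-mode cell screen: cells plated at 1500/well and incubated overnight at 37 °C, then exposed to library compounds for 90 min at 37 °C. Detection reagent was added for 30–60 min at room temperature, and luminescence was read.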
Each line names hits and unclear results; the compound was inactive in the other large screens; ! = repeats disagree. Unless noted, calls follow the shape of the dose curve; as a rule, active = well fitted curve in the direction sought with a large enough effect; inconclusive = small, poorly fitted or top-dose-only effect, or another doubt; inactive = no such curve, though single readings can be large; an effect the other way counts as inactive or inconclusive.

O=c1cc(-c2ccccc2)n2c(SCc3c(F)cccc3Cl)nnc2[nH]1	none (no result: GLP-1R agonist, DRD3 antagonist)
OC(COc1ccc2cc(Br)ccc2c1)CN1CCCC1 (stereo not given)	GLP1R inv ag inconclusive
CC(NC(=O)C1CCCN(S(=O)(=O)c2cccc3nonc23)C1)c1ccccc1 (stereo not given)	DRD3 antagonist -61
COc1ccc(-c2noc(N3CCC(C(=O)Nc4cccc(C)c4C)CC3)n2)cc1	none (no result: GLP-1R agonist, DRD3 antagonist)
Cc1cc(C)cc(NC(=O)c2ncn(-c3ccccc3)n2)c1	GLP1R inv ag inconclusive (no result: GLP-1R agonist, DRD3 antagonist)
Cc1cccc(Nc2cc(C)nc3nc(Cc4ccc(Cl)cc4)nn23)c1	GLP1R inv ag inconclusive (no result: GLP-1R agonist, DRD3 antagonist)
CCOC(=O)N1CCN(CC(=O)Nc2sc(CC)cc2C(=O)c2ccc(OC)cc2)CC1	GLP1R inv ag 5.6µM
CCOC(=O)c1cccc(NC(=O)CC2C(=O)N(c3ccc(F)cc3)C(=O)N2C(C)C)c1 (stereo not given)	none (no result: GLP-1R agonist, DRD3 antagonist)
O=C(c1ccc(Cl)c(Cl)c1)N1CCN(Cc2ccc3c(c2)OCO3)CC1	GLP1R inv ag inconclusive
COc1ccc(Cl)cc1C(=O)NNC(=O)COC(=O)CCN=C1NS(=O)(=O)c2ccccc21	DRD3 antagonist -108.0
COc1cc([C@H]2c3cc4c(cc3[C@@H](O[C@H]3O[C@H]5CO[C@@H](C)O[C@H]5[C@@H](O)[C@@H]3O)[C@@H]3COC(=O)[C@H]23)OCO4)cc(OC)c1O	none (no result: GLP1R inv ag, DRD3 antagonist, D3 ag)
CN1CCN(C(c2cccc(Cl)c2)c2ccccc2Cl)CC1 (stereo not given)	GLP1R inv ag inconclusive, DRD3 antagonist -80.8
Clc1cccc(-c2nc(NCCN3CCOCC3)c3ccccc3n2)c1	GLP1R inv ag 7.1µM
COc1ccccc1C1CCN(Cc2cccc3ccccc23)CC1	GLP1R inv ag inconclusive
CCOC(=O)c1ccc(NC(=S)N(CCN2CCCCCC2)Cc2cccs2)cc1	GLP1R inv ag inconclusive, DRD3 antagonist -74.9
C=CCc1ccccc1OCC(O)CN(C(C)C)C(C)C (stereo not given)	GLP1R inv ag inconclusive
Cc1ccc(-c2nnc(CSc3nnc(COc4cccc5ccccc45)n3-c3ccccc3)o2)cc1	GLP1R inv ag 11.2µM
CCCCOC(=O)Nc1nnc(/C=C/c2ccc(OC)cc2)s1	none
CCN(CC)CCOC(=O)c1ccc(NC(=O)CCCN2C(=O)/C(=C/c3cccs3)SC2=S)cc1	GLP1R inv ag inconclusive, DRD3 antagonist -74.1
COc1ccc2nc(N(Cc3cccnc3)C(C)=O)sc2c1	none (no result: GLP-1R agonist, DRD3 antagonist)
COc1ccc(NC(=O)CSc2nc(-c3ccccc3)nc3c2Cc2c(CO)cnc(C)c2O3)cc1Cl	none (no result: GLP-1R agonist, DRD3 antagonist)
CC1CCCN(c2nc3c(-c4ccc(Cl)cc4)nnn3c3ccccc23)C1 (stereo not given)	none (no result: DRD3 antagonist)
CN(C)CCCC(C)(O)C(Cc1ccccc1)c1ccccc1 (stereo not given)	DRD3 antagonist -58
CCOc1ccc(CNC(=O)CSc2c3c(nc4cc(Cl)ccc24)CCCC3)cc1	none (no result: GLP-1R agonist, DRD3 antagonist)
CCOC(=O)c1ccc(N2C(=O)c3n[nH]c(-c4ccco4)c3C2c2ccc(OCC)cc2)cc1 (stereo not given)	GLP1R inv ag 11µM (no result: GLP-1R agonist, DRD3 antagonist)
O=C(OCC(F)(F)F)c1cccc(COc2ccc3ccccc3c2)c1	GLP1R inv ag 2.24µM
CCOC(=O)C1=CN(Cc2cccc(F)c2)S(=O)(=O)N(C)C1c1ccc(F)c(Cl)c1 (stereo not given)	GLP1R inv ag 10µM
CN1CCN([C@@H](c2ccccc2)c2ccc(Cl)cc2)CC1	none (no result: GLP1R inv ag, DRD3 antagonist, D3 ag)
COc1ccc(Br)cc1CNC(=O)CCSCc1ccc(Cl)cc1	GLP1R inv ag inconclusive (no result: GLP-1R agonist, DRD3 antagonist)
CN(c1ccccc1)c1ccc(/C=C(/CCC(=O)O)c2nc3ccccc3s2)cc1[N+](=O)[O-]	GLP1R inv ag 11.2µM
COc1ccccc1OCCCCN1CCN(C(c2ccccc2)c2ccccc2)CC1	GLP1R inv ag 4.5µM, DRD3 antagonist -84
COc1ccc2c(c1OC)CN1CCc3cc4c(cc3[C@@H]1[C@@H]2O)OCO4	DRD3 antagonist -117
COc1ccc(C(NC(=O)C2CCN(CCOc3ccc(Cl)cc3)CC2)c2cccs2)cc1 (stereo not given)	GLP1R inv ag inconclusive, DRD3 antagonist -81
CCn1ccc(C(=O)Nc2cccc(Cl)c2)n1	none
Cc1ccc(CN(Cc2ccco2)C(=O)c2ccc(Cl)cc2Cl)cc1	GLP1R inv ag 12.6µM (no result: GLP-1R agonist, DRD3 antagonist)
CN(C)c1ccc(-c2csc(C(O)(c3ccccc3)C(F)(F)F)n2)cc1 (stereo not given)	GLP1R inv ag inconclusive, DRD3 antagonist -94.2
O=S(=O)(c1ccccc1)c1nc(-c2ccc(Cl)cc2)oc1NCCCN1CCOCC1	DRD3 antagonist inconclusive
